Experimental data: PubChem BioAssay AID1159580 (chemical genetic matrix, 2015)
Screen size: about 5,500 compounds; about 2,000 (36%) were called active. Inconclusive results (about 18%) are left out. Cut-off read from the data, not from the text of the source: active = normalized growth mostly below about 0.91 (no sharp cut-off); inconclusive = no clear call, values can overlap the other calls; inactive = mostly above about 0.92. Some of the results follow.

Test: chemical genetic growth profiling, strain panel (AID 1159580);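 note: tested at 20 µM; growth read once vehicle control cultures reached saturation at 30 °C; 1 = growth at the plate median or of vehicle wells; lower values mean less growth of the strain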
Conditions: growth OD

Measured: normalized growth

CC1CCCC(C)N1NC(=O)c1ccc(Cl)c(S(N)(=O)=O)c1 (stereo unspecified)
active: S. cerevisiae deletion strains, locus YNL322C, strain KRE1 (second series), hits give low values 1.11 [resistant]
inactive: S. cerevisiae deletion strains, locus YKL009W, strain mrt4, hits give low values 0.973 | S. cerevisiae deletion strains, locus YKL068W, hits give low values 0.992 | S. cerevisiae deletion strains, locus YKL085W, strain MDH1 (second series), hits give low values 0.987 | S. cerevisiae deletion strains, locus YKL085W, strain MDH1, hits give low values 0.987 | S. cerevisiae deletion strains, locus YKL160W, strain elf1, hits give low values 0.995 | S. cerevisiae deletion strains, locus YKL190W, strain CNB1, hits give low values 0.99 | S. cerevisiae deletion strains, locus YKR001C, strain vps1, hits give low values 1 | S. cerevisiae deletion strains, locus YKR026C, strain gcn3, hits give low values 0.999 | S. cerevisiae deletion strains, locus YKR091W, strain srl3, hits give low values 1.02 | S. cerevisiae deletion strains, locus YLL001W, strain dnm1, hits give low values 1.01 | S. cerevisiae deletion strains, locus YLL026W, hits give low values 1.02 | S. cerevisiae deletion strains, locus YLL041C, strain sdh2, hits give low values 0.998 | S. cerevisiae deletion strains, locus YLR027C, strain aat2, hits give low values 1.03 | S. cerevisiae deletion strains, locus YLR039C, strain RIC1, hits give low values 0.989 | S. cerevisiae deletion strains, locus YLR058C, strain SHM2, hits give low values 0.99 | S. cerevisiae deletion strains, locus YLR102C, strain apc9, hits give low values 0.996 | S. cerevisiae deletion strains, locus YLR113W, strain HOG1, hits give low values 0.993 | S. cerevisiae deletion strains, locus YLR221C, strain rsa3, hits give low values 1.04 | S. cerevisiae deletion strains, locus YLR258W, strain gsy2, hits give low values 0.998 | S. cerevisiae deletion strains, locus YLR262C, strain YPT6 (second series), hits give low values 1.01 | S. cerevisiae deletion strains, locus YLR262C, strain YPT6, hits give low values 0.997 | S. cerevisiae deletion strains, locus YLR268W, strain sec22, hits give low values 0.933 | S. cerevisiae deletion strains, locus YLR320W, strain mms22, hits give low values 1.02 | S. cerevisiae deletion strains, locus YLR330W, strain CHS5, hits give low values 0.989 | S. cerevisiae deletion strains, locus YLR342W, strain FKS1 (second series), hits give low values 1.06 | S. cerevisiae deletion strains, locus YLR342W, strain FKS1, hits give low values 1.01 | S. cerevisiae deletion strains, locus YLR357W, strain rsc2, hits give low values 1.05 | S. cerevisiae deletion strains, locus YLR370C, strain arc18, hits give low values 1.01 | S. cerevisiae deletion strains, locus YLR371W, strain rom2, hits give low values 1 | S. cerevisiae deletion strains, locus YLR384C, strain iki3, hits give low values 1.01 | S. cerevisiae deletion strains, locus YLR418C, strain cdc73, hits give low values 1.01 | S. cerevisiae deletion strains, locus YML016C, strain PPZ1, hits give low values 0.991 | S. cerevisiae deletion strains, locus YML032C, strain rad52, hits give low values 0.975 | S. cerevisiae deletion strains, locus YML120C, strain ndi1, hits give low values 1.01 | S. cerevisiae deletion strains, locus YML124C, strain tub3, hits give low values 0.988 | S. cerevisiae deletion strains, locus YMR058W, strain fet3, hits give low values 1.03 | S. cerevisiae deletion strains, locus YMR078C, strain ctf18, hits give low values 1.01 | S. cerevisiae deletion strains, locus YMR125W, strain sto1, hits give low values 1.01 | S. cerevisiae deletion strains, locus YMR129W, hits give low values 1.02 | S. cerevisiae deletion strains, locus YMR205C, strain PFK2, hits give low values 0.992 | S. cerevisiae deletion strains, locus YMR223W, strain ubp8, hits give low values 1.03 | S. cerevisiae deletion strains, locus YMR231W, strain pep5, hits give low values 1.02 | S. cerevisiae deletion strains, locus YMR263W, strain SAP30, hits give low values 0.982 | S. cerevisiae deletion strains, locus YMR307W, strain GAS1, hits give low values 1.09 | S. cerevisiae deletion strains, locus YNL067W, strain RPL9B, hits give low values 0.973 | S. cerevisiae deletion strains, locus YNL071W, strain lat1, hits give low values 1.02 | S. cerevisiae deletion strains, locus YNL128W, strain TEP1, hits give low values 1 | S. cerevisiae deletion strains, locus YNL153C, strain GIM3, hits give low values 0.981 | S. cerevisiae deletion strains, locus YNL183C, strain NPR1, hits give low values 0.952 | S. cerevisiae deletion strains, locus YNL209W, strain ssb2, hits give low values 1 | S. cerevisiae deletion strains, locus YNL233W, strain BNI4, hits give low values 0.977 | S. cerevisiae deletion strains, locus YNL248C, strain rpa49, hits give low values 1.02 | S. cerevisiae deletion strains, locus YNL250W, strain rad50, hits give low values 0.981 | S. cerevisiae deletion strains, locus YNL271C, strain bni1, hits give low values 0.986 | S. cerevisiae deletion strains, locus YNL298W, strain CLA4, hits give low values 0.985 | S. cerevisiae deletion strains, locus YNL307C, strain MCK1, hits give low values 0.98 | S. cerevisiae deletion strains, locus YNL322C, strain KRE1, hits give low values 0.99 | S. cerevisiae deletion strains, locus YNR049C, strain mso1, hits give low values 1 | S. cerevisiae deletion strains, locus YNR052C, strain pop2, hits give low values 0.996 | S. cerevisiae deletion strains, locus YOL006C, strain TOP1, hits give low values 0.953 | S. cerevisiae deletion strains, locus YOL012C, strain htz1 0.717 | S. cerevisiae deletion strains, locus YOL147C, strain pex11, hits give low values 0.99 | S. cerevisiae deletion strains, locus YOR001W, strain rrp6, hits give low values 1.02 | S. cerevisiae deletion strains, locus YOR061W, strain CKA2, hits give low values 0.999 | S. cerevisiae deletion strains, locus YOR069W, strain VPS5, hits give low values 0.996 | S. cerevisiae deletion strains, locus YOR070C, strain gyp1, hits give low values 1.02 | S. cerevisiae deletion strains, locus YOR080W, strain dia2, hits give low values 1.02 | S. cerevisiae deletion strains, locus YOR083W, strain WHI5, hits give low values 1.01 | S. cerevisiae deletion strains, locus YOR106W, strain vam3, hits give low values 0.988 | S. cerevisiae deletion strains, locus YOR136W, strain idh2, hits give low values 1.01 | S. cerevisiae deletion strains, locus YOR144C, strain elg1, hits give low values 0.994 | S. cerevisiae deletion strains, locus YOR184W, strain ser1, hits give low values 0.989 | S. cerevisiae deletion strains, locus YOR231W, strain MKK1, hits give low values 0.979 | S. cerevisiae deletion strains, locus YOR265W, strain rbl2, hits give low values 1.01 | S. cerevisiae deletion strains, locus YOR270C, strain vph1, hits give low values 1.04 | S. cerevisiae deletion strains, locus YOR290C, strain snf2, hits give low values 1.01 | S. cerevisiae deletion strains, locus YOR316C, strain cot1, hits give low values 0.985 | S. cerevisiae deletion strains, locus YPL051W, strain arl3, hits give low values 1.02 | S. cerevisiae deletion strains, locus YPL055C, strain LGE1, hits give low values 1.01 | S. cerevisiae deletion strains, locus YPL078C, strain atp4, hits give low values 1.02 | S. cerevisiae deletion strains, locus YPL106C, strain sse1, hits give low values 0.998 | S. cerevisiae deletion strains, locus YPL240C, strain hsp82, hits give low values 1.01 | S. cerevisiae deletion strains, locus YPL241C, strain CIN2, hits give low values 1 | S. cerevisiae deletion strains, locus YPL256C, strain CLN2, hits give low values 0.948 | S. cerevisiae deletion strains, locus YPR119W, strain clb2, hits give low values 0.99 | S. cerevisiae deletion strains, locus YPR141C, strain kar3, hits give low values 0.985 | S. cerevisiae deletion strains, locus YPR163C, strain tif3, hits give low values 0.99 | S. cerevisiae deletion strains, locus YPR167C, strain met16, hits give low values 0.989 | S. cerevisiae deletion strains, strain wtn01, hits give low values 0.989 | S. cerevisiae strains, strain wild type, hits give low values 1.01
